Shown are actives, neighbours in structure and some others; about 11% of the full set was active somewhere.
Pf growth 48h – inhibits P. falciparum growth in the first generation, 48 h; AID 504832; 5.9% of 310,000 active; Potency, µM (top dose mostly 28.7 µM), usual class: inhibitors; P. falciparum luciferase growth in erythrocytes, 48 h
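First compound was added to culture medium, then infected red cells at 0.1% parasitemia and 2% hematocrit (final). After incubation at 37 C under 5% CO2, luciferase detection reagent was dispensed and light output recorded.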
AmpC inh detg – inhibitors of E. coli AmpC beta-lactamase with detergent; 0.041% of 370,000 active; AmpC hydrolysis of nitrocefin, absorbance 480 nm, 0.01% Triton; Potency, µM (series often up to 114 µM), actives largely listed as inhibitors; P00811; further: nearly all actives have a fitted effect of over 25% in size
Target sequence (P00811 whole entry, looked up): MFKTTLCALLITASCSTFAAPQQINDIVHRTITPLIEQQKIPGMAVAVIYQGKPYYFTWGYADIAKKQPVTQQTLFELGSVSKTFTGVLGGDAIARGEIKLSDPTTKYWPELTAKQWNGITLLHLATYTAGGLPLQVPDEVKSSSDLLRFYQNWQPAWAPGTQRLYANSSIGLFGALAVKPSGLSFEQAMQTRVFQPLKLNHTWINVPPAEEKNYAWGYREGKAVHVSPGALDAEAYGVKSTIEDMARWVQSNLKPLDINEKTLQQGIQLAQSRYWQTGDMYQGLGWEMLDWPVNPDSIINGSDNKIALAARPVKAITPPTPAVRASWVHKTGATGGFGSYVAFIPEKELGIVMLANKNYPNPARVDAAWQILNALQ
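AmpC (5.3 nM in the dispensed reagent) in 20 mM phosphate pH 7.0 with 0.01% (detergent screen) or 0.0001% Triton X-100 was preincubated with compounds for 15 min at room temperature. Nitrocefin was then added from an 800 uM solution, and hydrolysis was followed at 480 nm.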
HCV inh – HCV inhibition | Potency, µM (titrated, usually from 41.8 µM), usual class: inhibitors | AID 651820 | 3.4% of 340,000 active | Huh7.5.1 HCVcc-Cre infection, luciferase reporter, 44 h
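Whole-lifecycle infectious HCVcc-Cre system; cells 1,000/well, compound then virus (~0.5 moi) added 4 h after plating, 44 h culture. Luciferase read 15 sec following 15 min substrate incubation, room temp.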
AmpC no deterg – inhibitors of E. coli AmpC beta-lactamase without detergent | P00811 | AmpC nitrocefin hydrolysis, absorbance 480 nm, 0.0001% Triton | Potency, µM (highest dose often 57.1 µM), most hits filed as inhibitors | 0.52% of 330,000 active | AID 485341; further: nearly all actives have a fitted effect of over 20% in size
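AmpC (5.3 nM in the dispensed reagent) in 20 mM phosphate pH 7.0 with 0.01% (detergent screen) or 0.0001% Triton X-100 was preincubated with compounds for 15 min at room temperature. Nitrocefin was then added from an 800 uM solution, and hydrolysis was followed at 480 nm.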
Pf growth 96h – P. falciparum growth inhibition at 96 hours; P. falciparum luciferase reporter growth, 96 h; Potency, µM (highest dose often 28.7 µM), usual class: inhibitors; 6.9% of 320,000 active; AID 504834
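Erythrocytes infected with luciferase-expressing P. falciparum were dispensed at 2% hematocrit and 0.05% parasitemia (final), then incubated with compounds 96 hours at 37 C in 5% CO2. Luminescence after detection reagent addition reported growth.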
AMA1-RON2 inh – AMA1-RON2 (P. falciparum) interaction inhibition. Potency, µM (highest dose often 58.2 µM), most hits filed as inhibitors. AlphaScreen AMA1-biotinylated RON2 peptide binding. 0.2% of 360,000 active. AID 720542; further: nearly all actives have a fitted effect of over 45% in size
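AMA1 (3D7) with his tag at 25 nM final met compounds first, then biotinylated RON2 peptide at 25 nM; detection used donor plus acceptor beads, 10 µg/mL apiece, read by AlphaScreen after 30 min at room temperature.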
Numbers stand for hits; 0 = inactive; ? = inconclusive; - = not tested or not shown. The call rests on the fitted dose curve; in most records, active means well fitted curve in the direction sought with a large enough effect; inconclusive means small, poorly fitted or top-dose-only effect, or another doubt; inactive means no such curve, though single readings can be large; an effect the other way counts as inactive or inconclusive.

SMILES	Pf growth 48h	AmpC inh detg	HCV inh	AmpC no deterg	Pf growth 96h	AMA1-RON2 inh
NC12CC3CC(C1)CC(O)(C3)C2	0	?	0	0	10µM	0
CCOC(=O)N1CCC(N(CCOC)C(=O)Nc2ccc(CC)cc2)CC1	0	0	0	0	7.4µM	0
CN(C)c1ccc(C2CC(c3ccccc3)=Nc3nc(-c4ccccc4)cn32)cc1 (stereo not drawn)	8.3µM	?	0	0	5.2µM	-
CCOC(=O)c1sc2nc(C)c([N+](=O)[O-])c(COC)c2c1N	10µM	0	0	0	0	0
CC(C)CNC(=O)c1cc([N+](=O)[O-])ccc1N1CCOCC1	0	0	0	0	0	0
COc1ccc(-c2nc(-c3ccc4c(c3)OCO4)[nH]c2-c2ccc(OC)cc2)cc1	?	0	8.9µM	0	0	0
Cc1ccc(Nc2c(-c3ccc(N4CCOCC4)cc3)nc3c(C)cccn23)cc1	-	0	-	-	-	-
COc1ccc(CNc2nc(-c3ccco3)nn2S(=O)(=O)c2ccc(Cl)cc2)cc1OC	-	0	-	-	-	-
CCOc1ccc(S(=O)(=O)N2CCC(C(=O)NCC3CCCO3)CC2)cc1C (stereo not drawn)	0	0	0	0	2.33µM	0
CSCCC(NC(=O)c1ccco1)C(=O)NCC(c1ccco1)N1CCCCC1 (stereo not drawn)	0	0	0	0	?	0
COc1ccc(Cl)cc1NC(=S)NCCC(c1ccccc1)c1ccccc1	?	?	?	0	?	0
CC(C)Oc1ccc(CNC(=O)Cn2c(=O)oc3ccccc32)cc1	-	0	0	0	?	0
COc1cc2c(cc1OC)C(c1ccc(-c3ccccc3Cl)o1)=NCC2	?	0	5.62µM	0	-	?
Cc1ccc(C(C(=O)NCc2ccco2)N(Cc2ccco2)C(=O)CNC(=O)c2ccco2)cc1 (stereo not drawn)	0	0	0	0	6.57µM	0
CCc1ccc(OCc2nc(-c3ccc(OC)c(OC)c3)no2)c(Br)c1	-	0	-	-	-	-
CCOC(=O)CN(C(=O)CSc1nnc(CNc2ccc(C)cc2C)n1CC)c1ccccc1	?	0	0	0	9.3µM	0
O=C(CSc1nncc(=O)[nH]1)NC1CCCCC1	0	0	0	0	3.7µM	0
CCCn1c(SCC(=O)Nc2cccc(S(=O)(=O)N3CCCC3)c2)n[nH]c1=O	?	0	0	0	?	0
COCCCN(Cc1ccco1)C(=O)Cn1ncc2c([nH]c3ccccc32)c1=O	?	?	0	0	?	0
Cc1cccc(C(=O)Oc2ccccc2C2C[C@]3(C)CC(=O)NC3N2C(=O)c2cccc(C)c2)c1 (stereo partly drawn)	-	0	0	0	5.9µM	0
CCOc1ccc(CNC(=O)C2CCN(c3nnc(C)c4c(C)n(-c5ccc(C)cc5)nc34)CC2)cc1	?	0	13µM	0	?	0
COC(=O)N/N=C/c1c(C)c(C(=O)c2ccc(F)cc2)n2ccccc12	0	0	?	0	?	0
O=C(CSc1nc(Nc2ccccc2)nc(N2CCOCC2)n1)Nc1cccc([N+](=O)[O-])c1	?	0	?	0	?	0
Cc1c(C(c2ccc(C(=O)O)cc2)c2c(C)n(C)n(-c3ccccc3)c2=O)c(=O)n(-c2ccccc2)n1C	-	?	3.55µM	0	0	0
Cc1ccc(CNC(=O)CS(=O)(=O)c2cccc3nsnc23)cc1	-	0	-	-	-	-
SMILES	Pf growth 48h	AmpC inh detg	HCV inh	AmpC no deterg	Pf growth 96h	AMA1-RON2 inh
CCCCNC1=CC(=O)C(=O)c2ccccc21	0	0	11µM	0	0	0
C(=NN1CCCCCC1)c1ccccc1	-	-	0	-	-	0
CCN1CCN(CCCNC(=O)c2csc3c2CCCCC3)CC1	0	0	0	0	15µM	0
Fc1ccccc1N1CCN(C(c2ccccn2)c2nnnn2C2CCCCC2)CC1 (stereo not drawn)	10µM	0	0	0	0	0
COc1ccccc1CCNC(=O)Cc1ccc(NC(=O)N2CCSc3ncccc32)cc1	-	0	-	-	-	-
C=CCn1c(SCC(=O)Nc2cccc3ccccc23)nnc1-c1cnccn1	?	0	0	0	?	0
O=C(Nc1ccc(S(=O)(=O)N2CCOCC2)cc1)c1cccs1	0	0	0	0	0	0
CC(C)Cn1c(-c2ccco2)csc1=Nc1cccnc1	14.7µM	0	0	0	?	0
Clc1cccc(CN2CCN(Cc3ccco3)CC2)c1	0	0	0	0	0	?
O=C(NCc1ccccc1)c1ccc2c(c1)N(Cc1ccccc1F)C(=O)c1ccccc1S2=O (stereo not drawn)	-	0	-	-	-	-
CCOC(=O)c1cc2c(nc1C)-c1cc(Cl)cc(Cl)c1OC2O (stereo not drawn)	6.6µM	0	0	0	4.7µM	0
CCOCC(=O)Nc1ccc(-c2cn3c(C)csc3n2)cc1	-	0	-	-	-	-
COc1cccc(N2CCN(C(=O)c3ccc(CS(=O)c4ccc(Cl)cc4)o3)CC2)c1 (stereo not drawn)	?	0	0	0	13.1µM	0
COc1ccc(CCNC(=O)c2ccc(Cl)c(S(=O)(=O)N3CCCCCC3)c2)cc1	?	0	2.8µM	0	?	0
O=C(Cn1c(=O)n(Cc2ccccc2)c(=O)c2oc3ccccc3c21)Nc1ccc(Cl)cc1	-	0	-	-	-	-
COC(=O)c1cc2occc2n1Cc1nc(-c2cccc(Br)c2)oc1C	-	0	-	-	-	-
O=c1c2cn[nH]c2nc(SCc2ccccc2F)n1-c1ccc(Br)cc1	?	?	?	11µM	0	0
O=C1CC(c2nnc(Cc3ccc(F)cc3Cl)o2)CN1c1ccccc1 (stereo not drawn)	-	0	-	-	-	-
Cc1c(C#N)c(NC(=O)CCl)n(Cc2ccccc2)c1C	?	0	?	0	19µM	0
Cc1cccc(Oc2ccc3c(c2)Oc2ccccc2NC3=O)c1	-	0	-	-	-	-
Cc1onc(-c2ccccc2)c1C(=O)N/N=C/c1ccc([N+](=O)[O-])s1	12µM	?	?	0	?	0
COC(=O)CCc1c(C)[nH]c(=S)[nH]c1=O	0	0	0	0	?	0
O=C(Nc1ccc(S(=O)(=O)N2CCCC2)cc1)c1ccc([N+](=O)[O-])o1	-	-	2.8µM	0	-	0
CCc1ccc(OCc2ccc(C(=O)OC)o2)cc1	0	0	0	0	0	0
COc1ccc(CCCc2nnc(SCC(=O)Nc3nc(C)cs3)n2C)cc1C	13µM	0	0	0	-	0
